Source: PubChem BioAssay AID1159580 (chemical genetic matrix, 2015)
Several values for one entry are separate records, joined by “and”; a condition that tells them apart may be missing. Identical values can stand only once. Screen size: about 5,500 compounds; about 2,000 (36%) were called active. Roughly 18% stayed inconclusive and do not appear here. Cut-off read from the data, not from the text of the source: active = normalized growth mostly below about 0.91 (no sharp cut-off); inconclusive = no clear call, values can overlap the other calls; inactive = mostly above about 0.92. The list shows a part of the results.

Assay: chemical genetic growth profiling, strain panel (AID 1159580);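 note: tested at 20 µM; growth read once vehicle control cultures reached saturation at 30 °C; 1 = growth at the plate median or of vehicle wells; lower values mean less growth of the strain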
Details: S. cerevisiae deletion strains, growth OD

Measured: normalized growth

CN1C2C[C@H](OC(=O)[C@H](CO)c3ccccc3)C[C@H]1[C@@H](O)C2
inactive: locus YAL021C, strain ccr4, hits give low values 0.979 | locus YAL026C, strain drs2, hits give low values 1.04 | locus YAL030W, strain snc1, hits give low values 1.02 | locus YBL061C, strain skt5, hits give low values 1.03 | locus YBR009C, strain hhf1, hits give low values 1.01 | locus YBR021W, strain FUR4, hits give low values 0.995 | locus YBR023C, strain chs3, hits give low values 1.02 | locus YBR171W, strain sec66, hits give low values 1.01 | locus YBR229C, strain ROT2, hits give low values 1.01 | locus YBR231C, strain swc5, hits give low values 1.02 | locus YBR279W, strain paf1, hits give low values 1.02 | locus YCL011C, strain gbp2, hits give low values 1.01 | locus YCL016C, strain dcc1, hits give low values 0.998 | locus YCL029C, strain bik1, hits give low values 0.997 | locus YCL069W, strain vba3, hits give low values 1.01 | locus YCR088W, strain abp1, hits give low values 1.01 | locus YDL005C, strain med2, hits give low values 1.03 | locus YDL035C, strain GPR1, hits give low values 1.02 | locus YDL040C, strain nat1, hits give low values 1.02 | locus YDL074C, strain BRE1, hits give low values 1.01 | locus YDL101C, strain DUN1, hits give low values 1.01 | locus YDL134C, strain PPH21, hits give low values 1.01 | locus YDL185W, strain tfp1, hits give low values 0.992 | locus YDL192W, strain arf1, hits give low values 0.995 | locus YDR001C, strain nth1, hits give low values 1.02 | locus YDR069C, strain doa4, hits give low values 1.03 | locus YDR101C, strain arx1, hits give low values 1 | locus YDR137W, strain rgp1, hits give low values 1.03 | locus YDR159W, strain sac3, hits give low values 1.05 | locus YDR162C, strain NBP2, hits give low values 1.02 | locus YDR195W, strain ref2 1.01 | locus YDR297W, strain sur2, hits give low values 1.02 | locus YDR318W, strain mcm21, hits give low values 1 | locus YDR334W, strain swr1, hits give low values 1.01 | locus YDR335W, strain msn5, hits give low values 1.02 | locus YDR388W, hits give low values 1 | locus YDR392W, strain spt3, hits give low values 0.911 | locus YDR502C, strain sam2, hits give low values 1.01 | locus YEL003W, strain gim4, hits give low values 1.03 | locus YEL037C, strain rad23, hits give low values 1.01 | locus YEL061C, strain CIN8 (second series), hits give low values 1.02 | locus YEL061C, strain CIN8, hits give low values 1.01 | locus YER015W, strain faa2, hits give low values 1.01 | locus YER016W, strain bim1, hits give low values 1.03 | locus YER110C, hits give low values 1 | locus YER111C, strain swi4, hits give low values 1.02 | locus YER155C, strain BEM2 (second series), hits give low values 1.02 | locus YER155C, strain BEM2, hits give low values 1.01 | locus YER167W, strain BCK2, hits give low values 1 | locus YFR010W, strain ubp6, hits give low values 1.04 | locus YGL078C, strain dbp3, hits give low values 0.999 | locus YGL086W, strain mad1, hits give low values 0.993 | locus YGL167C, strain pmr1, hits give low values 1.02 | locus YGL173C, strain kem1, hits give low values 1.03 | locus YGL227W, strain vid30, hits give low values 1.02 | locus YGL240W, strain doc1, hits give low values 1.02 | locus YGL248W, strain PDE1, hits give low values 1.01 | locus YGL253W, strain hxk2, hits give low values 1.04 | locus YGR078C, strain PAC10, hits give low values 1.01 | locus YGR135W, strain pre9, hits give low values 1 | locus YGR229C, strain SMI1, hits give low values 1.02 | locus YGR252W, strain gcn5, hits give low values 0.955 | locus YHR013C, strain ard1, hits give low values 1.01 | locus YHR027C, strain rpn1, hits give low values 1.01 | locus YHR030C, strain SLT2, hits give low values 1.01 | locus YHR079C, strain IRE1 (second series), hits give low values 1 | locus YHR079C, strain IRE1, hits give low values 0.992 | locus YHR094C, strain hxt1, hits give low values 0.992 | locus YHR129C, strain ARP1, hits give low values 1.01 | locus YHR142W, strain chs7, hits give low values 1.03 | locus YHR200W, strain rpn10, hits give low values 1 | locus YIL066C, strain RNR3, hits give low values 1.02 | locus YIL073C, strain SPO22, hits give low values 1.01 | locus YIL125W, strain kgd1, hits give low values 0.991 | locus YIR030C, strain dcg1, hits give low values 0.99 | locus YJL092W, strain hpr5, hits give low values 1.02 | locus YJL095W, strain BCK1 (second series), hits give low values 1.01 | locus YJL095W, strain BCK1, hits give low values 1.02 and 1 | locus YJL115W, strain asf1, hits give low values 1.01 | locus YJL129C, strain trk1, hits give low values 1.02 | locus YJL134W, strain LCB3, hits give low values 1.01 | locus YJL154C, strain vps35, hits give low values 1.02 | locus YJL164C, strain tpk1, hits give low values 0.996 | locus YJL166W, strain qcr8, hits give low values 1.03 | locus YJL168C, strain set2, hits give low values 1 | locus YJL187C, strain SWE1 (second series), hits give low values 1.01 | locus YJR043C, strain POL32, hits give low values 1.03 | locus YJR066W, strain TOR1, hits give low values 0.96 | locus YJR075W, strain HOC1, hits give low values 1.01 | locus YKL009W, strain mrt4, hits give low values 1.01 | locus YKL068W, hits give low values 0.987 | locus YKL085W, strain MDH1 (second series), hits give low values 1.01 | locus YKL085W, strain MDH1, hits give low values 1.01 | locus YKL160W, strain elf1, hits give low values 1 | locus YKL190W, strain CNB1, hits give low values 1.01 | locus YKR001C, strain vps1, hits give low values 0.981 | locus YKR026C, strain gcn3, hits give low values 1.01 | locus YKR091W, strain srl3, hits give low values 1.02 | locus YLL001W, strain dnm1, hits give low values 1.02 | locus YLL026W, hits give low values 1.02 | locus YLL041C, strain sdh2, hits give low values 1.02 | locus YLR027C, strain aat2, hits give low values 1.03 | locus YLR039C, strain RIC1, hits give low values 1.03 | locus YLR058C, strain SHM2, hits give low values 1.01 | locus YLR102C, strain apc9, hits give low values 0.997 | locus YLR113W, strain HOG1, hits give low values 0.978 | locus YLR221C, strain rsa3, hits give low values 1.02 | locus YLR258W, strain gsy2, hits give low values 1.02 | locus YLR262C, strain YPT6 (second series), hits give low values 1.03 | locus YLR262C, strain YPT6, hits give low values 1.05 | locus YLR268W, strain sec22, hits give low values 0.995 | locus YLR320W, strain mms22, hits give low values 1.04 | locus YLR330W, strain CHS5, hits give low values 1.01 | locus YLR342W, strain FKS1 (second series), hits give low values 1.02 | locus YLR342W, strain FKS1, hits give low values 1.02 | locus YLR357W, strain rsc2, hits give low values 1 | locus YLR370C, strain arc18, hits give low values 1.01 | locus YLR371W, strain rom2, hits give low values 0.989 | locus YLR384C, strain iki3, hits give low values 1.02 | locus YLR418C, strain cdc73, hits give low values 0.991 | locus YML016C, strain PPZ1, hits give low values 1.01 | locus YML032C, strain rad52, hits give low values 0.99 | locus YML120C, strain ndi1, hits give low values 1 | locus YML124C, strain tub3, hits give low values 1 | locus YMR058W, strain fet3, hits give low values 1.03 | locus YMR078C, strain ctf18, hits give low values 0.999 | locus YMR125W, strain sto1, hits give low values 0.983 | locus YMR129W, hits give low values 1.02 | locus YMR205C, strain PFK2, hits give low values 1.04 | locus YMR223W, strain ubp8, hits give low values 1.02 | locus YMR231W, strain pep5, hits give low values 1.01 | locus YMR263W, strain SAP30, hits give low values 1.01 | locus YMR307W, strain GAS1, hits give low values 0.97 | locus YNL067W, strain RPL9B, hits give low values 1.01 | locus YNL071W, strain lat1, hits give low values 1.02 | locus YNL183C, strain NPR1, hits give low values 0.96 | locus YNL209W, strain ssb2, hits give low values 1.04 | locus YNL233W, strain BNI4, hits give low values 0.992 | locus YNL248C, strain rpa49, hits give low values 0.941 | locus YNL250W, strain rad50, hits give low values 1 | locus YNL271C, strain bni1, hits give low values 0.99 | locus YNL298W, strain CLA4, hits give low values 1.02 | locus YNL307C, strain MCK1, hits give low values 0.995 | locus YNL322C, strain KRE1 (second series), hits give low values 1.01 | locus YNR049C, strain mso1, hits give low values 1.01 | locus YNR052C, strain pop2, hits give low values 0.992 | locus YOL006C, strain TOP1, hits give low values 0.998 | locus YOL012C, strain htz1 0.77 | locus YOL147C, strain pex11, hits give low values 1 | locus YOR001W, strain rrp6, hits give low values 1.04 | locus YOR061W, strain CKA2, hits give low values 1.01 | locus YOR069W, strain VPS5, hits give low values 1.01 | locus YOR070C, strain gyp1, hits give low values 1.03 | locus YOR080W, strain dia2, hits give low values 1.02 | locus YOR083W, strain WHI5, hits give low values 1.01 | locus YOR106W, strain vam3, hits give low values 0.994 | locus YOR136W, strain idh2, hits give low values 0.992 | locus YOR144C, strain elg1, hits give low values 0.997 | locus YOR184W, strain ser1, hits give low values 1.02 | locus YOR231W, strain MKK1, hits give low values 0.99 | locus YOR265W, strain rbl2, hits give low values 1.01 | locus YOR270C, strain vph1, hits give low values 1.07 | locus YOR290C, strain snf2, hits give low values 0.969 | locus YOR316C, strain cot1, hits give low values 1 | locus YPL051W, strain arl3, hits give low values 1 | locus YPL078C, strain atp4, hits give low values 0.984 | locus YPL106C, strain sse1, hits give low values 1.01 | locus YPL240C, strain hsp82, hits give low values 1.02 | locus YPL256C, strain CLN2, hits give low values 1 | locus YPR119W, strain clb2, hits give low values 1 | locus YPR141C, strain kar3, hits give low values 0.995 | locus YPR163C, strain tif3, hits give low values 1.02 | locus YPR167C, strain met16, hits give low values 1 | strain wtn01, hits give low values 0.986
